Laboratory results taken from PubChem BioAssay (NCATS).
Inconclusive results are not listed. Entries that show only a call come without a potency. Activity calls are given as the source filed them. Calls come from the whole dose curve; as a rule, active = well fitted curve in the direction sought with a large enough effect; inconclusive = small, poorly fitted or top-dose-only effect, or another doubt; inactive = no such curve, though single readings can be large; an effect the other way counts as inactive or inconclusive. Peptide text beside a SMILES is read from it. * marks the point of attachment. AFC = O=c1cc(C(F)(F)F)c2ccc(N*)cc2o1

Experiments:
[1] = molecular target: Cellular tumor antigen p53 (Homo sapiens) (UniProt P04637); test: Primary qHTS for small molecule compounds that upregulate eGFP-tagged delta133p53alpha (in N-terminal) cells. (AID 2060322); conditions: NCI-H358 eGFP-delta133p53alpha fluorescence, 24 h; activation: active compounds read high; note: nearly all actives have a fitted effect of over 75% in size; note: potency is the fitted concentration of half-maximal effect
Sequence of Cellular tumor antigen p53 (Homo sapiens) (P04637 whole entry, looked up): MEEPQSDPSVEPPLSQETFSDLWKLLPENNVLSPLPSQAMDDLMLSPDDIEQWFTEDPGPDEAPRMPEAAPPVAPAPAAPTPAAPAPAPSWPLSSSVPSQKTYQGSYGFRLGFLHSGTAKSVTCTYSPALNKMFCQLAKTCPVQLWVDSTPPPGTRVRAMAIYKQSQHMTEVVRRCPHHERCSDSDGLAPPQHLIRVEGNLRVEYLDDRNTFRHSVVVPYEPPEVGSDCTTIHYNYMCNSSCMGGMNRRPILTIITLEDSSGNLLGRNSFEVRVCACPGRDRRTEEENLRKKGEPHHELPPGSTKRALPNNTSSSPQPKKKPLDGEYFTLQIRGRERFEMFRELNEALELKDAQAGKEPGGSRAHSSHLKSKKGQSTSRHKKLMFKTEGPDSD
How it was run: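 NCI-H358 cells pre-induced 24 h with 10 ng/ml doxycycline to express N-terminal eGFP-delta133p53alpha, then dosed 24 h at 37C without doxycycline; fixed, Hoechst-stained, GFP intensity by laser scanning cytometry, normalized to DMSO (0%) and 57.5 uM 5-azacytidine (100%).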

[2] = molecular target: Aldehyde dehydrogenase, mitochondrial (Homo sapiens) (UniProt P05091); test: qHTS for Inhibitors of the Aldehyde Dehydrogenase Family (ALDH2) Primary screen (AID 2061308); conditions: ALDH2 enzyme inhibition qHTS, 1536-well; series mostly up to 56 µM; note: nearly all actives have a fitted effect of over 55% in size
[3] = molecular target: Retinaldehyde dehydrogenase 3 (Homo sapiens) (UniProt P47895); test: qHTS for Inhibitors of the Aldehyde Dehydrogenase Family (ALDH1A3) Primary screen (AID 2061315); conditions: ALDH inhibition qHTS; series mostly up to 56 µM

Structure (SMILES): CCCCCOC(=O)Nc1nc(=O)n(C2O[C@H](C)[C@@H](O)[C@H]2O)cc1F (stereo not given in full)
- activation [1]: -11.7% (inactive)
- Potency [2]: inactive
- Potency [3]: inactive

Structure (SMILES): C=CC1(C)C=C2CCC3C(C)(C)C(O[C@@H]4O[C@@H](CO)[C@H](O)[C@H]4O)CCC3(C)C2CC1O[C@@H]1O[C@H](C)[C@H](O)[C@H](O)[C@H]1O (stereo not given in full)
- activation [1]: 0.763% (inactive)
- Potency [2]: inactive
- Potency [3]: inactive

Structure (SMILES): CCOC(=O)C1(CCOc2ccccc2)CCN(Cc2ccc(O)c(Cl)c2)CC1
- activation [1]: 3.67% (inactive)
- Potency [2]: inactive
- Potency [3]: inactive

Structure (SMILES): CC(=O)c1c(O)cc2c(c1C)C(=O)CC(O)C2 (stereo not given)
- activation [1]: -14.5% (inactive)
- Potency [2]: inactive
- Potency [3]: inactive

Structure (SMILES): C=CCC/C=C/C#CCCCCCCCC[C@H]1C(=O)O[C@H](C)[C@@H]1O
- activation [1]: 8.4% (inactive)
- Potency [2]: inactive
- Potency [3]: inactive

Structure (SMILES): CC(=O)N[C@@H](Cc1c[nH]c2ccccc12)C(=O)N[C@@H](CCC(=O)O)C(=O)N[C@@H](Cc1cnc[nH]1)C(=O)N[C@@H](CC(=O)O)C(=O)Nc1ccc2c(C(F)(F)F)cc(=O)oc2c1 (Ac-WEHD-{AFC})
- activation [1]: -4.33% (inactive)
- Potency [2]: inactive
- Potency [3]: inactive

Structure (SMILES): C=C1CCC2C(C)(C(=O)O)CCCC2(C)C1CC/C(C)=C\CO (stereo not given)
- activation [1]: 15.2% (inactive)
- Potency [2]: inactive
- Potency [3]: inactive

Structure (SMILES): CCC(C)CNCC(=O)N1CCC2SC=CC2C1COc1cccc(C)c1 (stereo not given)
- activation [1]: 17.9% (inactive)
- Potency [2]: inactive
- Potency [3]: inactive

Structure (SMILES): Cc1c(CN2CCN(C(=O)C(C)O)CC2)sc2c(N3CCOCC3)nc(-c3cnc(N)nc3)nc12 (stereo not given)
- Potency [1]: 12 µM (active)
- Potency [2]: inactive
- Potency [3]: inactive

Structure (SMILES): CCCNc1ccc2ncc(-c3ccc4[nH]ncc4c3)n2n1
- Potency [1]: 2.39 µM (active)
- Potency [2]: inactive
- Potency [3]: inactive

Structure (SMILES): CCOC(=O)N1c2ccc(C(F)(F)F)cc2C(N(Cc2cc(C(F)(F)F)cc(C(F)(F)F)c2)C(=O)OC)CC1CC (stereo not given)
- activation [1]: -4.3% (inactive)
- Potency [2]: inactive
- Potency [3]: inactive

Structure (SMILES): C[C@@H]1O[C@@H](O[C@H]2[C@H](OC(=O)[C@]34CCC(C)(C)C[C@H]3C3=CCC5[C@@]6(C)CC[C@H](O[C@@H]7O[C@H](CO[C@@H]8OC[C@H](O)[C@H](O)[C@H]8O[C@@H]8OC[C@@H](O)[C@H](O)[C@H]8O)[C@@H](O)[C@H](O)[C@H]7O)C(C)(C)C6CC[C@@]5(C)[C@]3(C)C[C@H]4O)O[C@H](CO)[C@@H](O)[C@@H]2O)[C@H](O[C@@H]2O[C@H](CO)[C@@H](O)[C@H](O)[C@H]2O)[C@H](O)[C@H]1O[C@@H]1OC[C@@H](O)[C@H](O[C@@H]2OC[C@@H](O)[C@H](O)[C@H]2O)[C@H]1O (stereo not given in full)
- activation [1]: -9.92% (inactive)
- activity change, negative = inhibition [2]: 6.45% [at 11.2 µM] (inactive)
- activity change, negative = inhibition [3]: 8.82% [at 11.2 µM] (inactive)

Structure (SMILES): C[C@@H]1C(=O)O[C@H]2CC34[C@H]5C[C@@H](C(C)(C)C)C36[C@@H](OC(=O)[C@@H]6O)O[C@@]4(C(=O)O5)[C@]21O (stereo not given in full)
- activation [1]: 19.1% (inactive)
- Potency [2]: inactive
- Potency [3]: inactive

Structure (SMILES): CC(C)c1ccc2c(c1)C(=O)CC1C(C)(C(=O)O)CCCC21C (stereo not given)
- activation [1]: 3.57% (inactive)
- Potency [2]: inactive
- Potency [3]: inactive

Structure (SMILES): CC1OC(OC2C(OC3C(O[C@H]4CC[C@@]5(C)C(CC[C@]6(C)C5CC=C5C7CC(C)(C)CC(O)[C@]7(C)CC[C@]56C)C4(C)C)OC(C(=O)O)C(O)C3O)OCC(O)C2O)C(O)C(O)C1O (stereo not given in full)
- activation [1]: 3.57% (inactive)
- Potency [2]: inactive
- Potency [3]: inactive

Structure (SMILES): CC(C)(C)CCN1C[C@@H]2C(CNC(=O)c3cc(Cl)cc(Cl)c3)[C@@H]2C1 (stereo not given in full)
- activation [1]: 26.3% (inactive)
- Potency [2]: inactive
- Potency [3]: inactive

Structure (SMILES): CC1(C)SC2C(NC(=O)[C@H](C(=O)O)c3ccsc3)C(=O)N2C1C(=O)O (stereo not given in full)
- activation [1]: 3.67% (inactive)
- Potency [2]: inactive
- Potency [3]: inactive

Structure (SMILES): C[C@@H]1O[C@@H](OC2C(CO)OC(OCC3OC(OC(=O)[C@]45CCC(C)(C)CC4C4=CCC6[C@@]7(C)CC[C@@H](O)[C@](C)(C(=O)O)C7CC[C@@]6(C)[C@]4(C)CC5)C(O)C(O)C3O)C(O)C2O)[C@H](O)[C@H](O)[C@H]1O (stereo not given in full)
- activation [1]: -3.82% (inactive)
- Potency [2]: inactive
- Potency [3]: inactive

Structure (SMILES): C[C@@H]1O[C@@H](O[C@@H]2[C@@H](O)[C@@H](O)[C@H](O[C@@H]3[C@@H](O)[C@@H](O[C@]4(CO)O[C@H](CO)[C@@H](O)[C@@H]4OC(=O)/C=C/c4ccc(O)cc4)O[C@H](CO)[C@H]3OC(=O)/C=C/c3ccc(O)cc3)O[C@H]2C)[C@H](O)[C@H](O)[C@H]1O
- activation [1]: 3.82% (inactive)
- Potency [2]: inactive
- Potency [3]: inactive

Structure (SMILES): CC(=O)O[C@@H]1C(O)C[C@@]2(C)C(CC[C@@H](C)C23Cc2c(O)cc4c(c2O3)CNC4=O)C1(C)C (stereo not given in full)
- activation [1]: -14.5% (inactive)
- Potency [2]: inactive
- Potency [3]: inactive
